Entries with a potency or affinity are not part of this list.
Legend:
Staphylococcus aureus = settings: Concentration 20 uM; ASSAY_TEST Inhibition of Bacterial Growth; detection method Absorption (OD600); MEDIA CAMHB; plate type 384well; NBS; CORNING #3640; time 18 hr
Escherichia coli = settings: Concentration 20 uM; ASSAY_TEST Inhibition of Bacterial Growth; detection method Absorption (OD600); MEDIA CAMHB; plate type 384well; NBS; CORNING #3640; time 18 hr

| Structure (SMILES) | Inhibition (Staphylococcus aureus) | Inhibition (Escherichia coli) |
| --- | --- | --- |
| COc1ccc(CC2c3cc(OC)c(OC)cc3CC[N+]2(C)CCC(=O)OCCCCCOC(=O)CC[N+]2(C)CCc3cc(OC)c(OC)cc3C2Cc2ccc(OC)c(OC)c2)cc1OC.O=S(=O)(O)c1ccccc1 (stereo unspecified) | 4.52% | 6.82% |
| CC(=O)O.CC(C)C[C@H](NC(=O)[C@@H](COC(C)(C)C)NC(=O)[C@H](Cc1ccc(O)cc1)NC(=O)[C@H](CO)NC(=O)[C@H](Cc1c[nH]c2ccccc12)NC(=O)[C@H](Cc1c[nH]cn1)NC(=O)[C@H]1CCC(=O)N1)C(=O)N[C@H](CCCNC(=N)N)C(=O)N1CCC[C@@H]1C(=O)NNC(N)=O | 9.86% | 5.78% |
| CO[C@H]1O[C@@H]2O[C@@]3(C)CC[C@H]4[C@H](C)CC[C@@H]([C@H]1C)[C@@]24OO3 | 8.78% | 13.66% |
| CC12CC3CC(C)(C1)CC(N)(C3)C2.Cl [MEMANTINE HYDROCHLORIDE] | 17.71% | 5.88% |
| CC(C)OC(=O)CCC/C=C\C[C@@H]1[C@@H](CC[C@@H](O)CCc2ccccc2)[C@H](O)C[C@@H]1O [LATANOPROST] | 13.97% | 1.96% |
| OCCN1CCN(CCCN2c3ccccc3Sc3ccc(Cl)cc32)CC1 [PERPHENAZINE] | 23.21% | 4.38% |
| CN1CCC(=C2c3ccccc3CCc3sccc32)CC1.O=C(O)/C=C\C(=O)O | 4.8% | 2.87% |
| O=c1[nH]c(=O)n(C2CCCO2)cc1F (stereo unspecified) [TEGAFUR] | 17.75% | 8.41% |

Source: ChEMBL document CHEMBL4513141, “CO-ADD screening of NIH (USA) - Clinical Collection” (2021)
